Most compounds without a hit are left out; they make up all but 1.3% or so of the library.
ALOX12 inh – ALOX12 (human) lipoxygenase inhibition; purified 12hLO, xylenol orange hydroperoxide absorbance; Potency, µM (titrated, usually from 108 µM), inactives show at the top dose activity change, negative = inhibition, actives largely listed as inhibitors; hit rate 1.1% among 580,000; also: potency is read from the fitted curve at half-maximal effect; % is scaled to controls: 0 for no effect and ±100 for the full control effect
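Purified human 12hLO at 150 nM in 25 mM Hepes, 0.01% Triton X-100, pH 7.0, preincubated 15 min at room temperature with compound. Reaction started with 40 uM arachidonic acid, 30 min at room temperature. Hydroperoxide measured by Fe-xylenol orange, 573/405 nm absorbance ratio.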
Vif-APOBEC3G blk – inhibitors of Vif-APOBEC3G interaction; hit rate 0.076% among 410,000; HeLa A3G-eYFP + Vif (tagged APOBEC3G with the HIV-1 protein that degrades it), YFP fluorescence, overnight; AID 602310; Potency, µM (doses to about 46.1 µM), for the others: at the top dose activity, negative = active, actives largely listed as inhibitors; also: potency is read from the fitted curve at half-maximal effect; % is scaled to controls: 0 for no effect and ±100 for the full control effect; nearly all actives have a fitted effect of over 60% in size
Target sequence (Q9HC16 whole entry, looked up): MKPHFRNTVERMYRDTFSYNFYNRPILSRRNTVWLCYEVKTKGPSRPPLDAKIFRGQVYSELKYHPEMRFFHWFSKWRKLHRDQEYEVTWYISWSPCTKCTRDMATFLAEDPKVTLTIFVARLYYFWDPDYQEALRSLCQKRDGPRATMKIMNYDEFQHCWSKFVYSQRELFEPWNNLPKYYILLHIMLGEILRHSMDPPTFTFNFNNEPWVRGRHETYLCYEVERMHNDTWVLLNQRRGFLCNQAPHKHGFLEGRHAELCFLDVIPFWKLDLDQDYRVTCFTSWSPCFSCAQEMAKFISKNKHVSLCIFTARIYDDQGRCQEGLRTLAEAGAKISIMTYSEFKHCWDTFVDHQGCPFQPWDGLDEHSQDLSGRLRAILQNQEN
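HeLa cells stably expressing Vif and C-terminally eYFP-tagged A3G, seeded overnight at 37 deg C, then exposed to compound by pintool overnight at 37 deg C. Rise in yellow fluorescence (Ex 488/Em 500-530, Acumen) marks blocked Vif-driven A3G degradation.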
Vif-A3F inh – Vif-A3F binding inhibition; HeLa A3F-eYFP + Vif (tagged APOBEC3F with the HIV-1 protein that degrades it), YFP fluorescence increase; Potency, µM (top dose mostly 46.1 µM), without a hit: top-dose activity, negative = active; hit rate 0.2% among 390,000; AID 602313; also: potency is read from the fitted curve at half-maximal effect; % of control where 0% means no effect; nearly all actives have a fitted effect of over 65% in size
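Fluorescence increase (Ex 488/Em 500-530) after overnight compound treatment at 37 deg C flags inhibition of Vif-driven A3F-eYFP loss in stable HeLa A3F-eYFP/Vif cells seeded overnight beforehand.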
TRPML1 blocker – human mucolipin-1 channel inhibition. TRPML1-inducible cells, Ca2+ dye fluorescence, FDSS; active compounds read low; inhibition of EC80 agonist-evoked calcium signal. activity change, negative = inhibition, % (test concentration not listed). hit rate 0.02% among 390,000. AID 624415; in the data active = activity change below about -50%; inconclusive = between about -30% and that limit;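 also: stimulus is agonist 54-4 at its EC80 concentration; % is scaled to controls: 0 for no effect and ±100 for the full control effect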
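Calcium fluorescence in TRPML1-DL cells induced overnight with Tet: a 110 s read after compound pin addition, then a 110 s antagonist read after challenge with 54-4 at 4 uM final (EC80).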
Glioma ERSR ind – ER stress response induction in glioma. U87-MG GRP78 promoter luciferase reporter, 16 h. Potency, µM, inactives show at the highest dose activation, usual class: activators. hit rate 0.02% among 420,000; also: potency is read from the fitted curve at half-maximal effect; series mostly up to about 76 µM; % of control where 0% means no effect; nearly all actives have a fitted effect of over 35% in size
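ERSR induction read as luciferase luminescence (Bright-Glo, 10 min at room temperature) in stably transfected human U87-MG glioma cells exposed to compounds for 16 h, using GRP78 as sensor.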
TRPML1 ag – agonists of human TRPML1 channel; hit rate 0.12% among 410,000; Q9GZU1; TRPML1-expressing cells, Ca2+ dye fluorescence, FDSS; activation, % (test concentration not listed); AID 624414; in the data active = activation above about 50%; inconclusive = mostly about 30% to 49%; also: 0% is about no effect
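Calcium fluorescence on an FDSS kinetic reader gave the read-out. Tet-induced TRPML1-DL cells were plated overnight, dye-loaded (Ca8 with quencher, 45-90 min, room temperature, dark), then read 110 s after compound addition, and again 110 s after 4uM final 54-4 (EC80).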
* hit, by the source's call; ? = inconclusive; . = no result shown; [ ] = another dose, or the depositor's remark. Unless noted, calls follow the shape of the dose curve; as a rule, active = well fitted curve in the direction sought with a large enough effect; inconclusive = small, poorly fitted or top-dose-only effect, or another doubt; inactive = no such curve, though single readings can be large; an effect the other way counts as inactive or inconclusive.

SMILES	ALOX12 inh	Vif-APOBEC3G blk	Vif-A3F inh	TRPML1 blocker	Glioma ERSR ind	TRPML1 ag
O=C(Nc1ccc(-c2noc(/C=C/c3ccccc3)n2)cc1)c1ccc(Br)o1	28µM*	.	.	.	.	.
CC(=O)Nc1sc(/C(C#N)=C/c2ccc(Cl)c(Cl)c2)nc1-c1ccc(C)cc1	-17%	?	?	?	-2%	75*
CC1(C)Nc2ccc(O)cc2-c2c1ssc2=S	45µM*	4%	-3%	14	-10%	2
CCOC(=O)c1sc(N2C(=O)C(O)=C(C(=O)c3ccco3)C2c2ccc([N+](=O)[O-])cc2)nc1C (stereo not drawn)	28µM*	2%	-2%	-2	-4%	0
CCCOc1cccc(-c2cc(C(=O)NNC(=S)NCC)c3ccccc3n2)c1	25µM*	-15%	-3%	30	-3%	1
Cc1cccc(C)c1N1CCN(C(c2cc3ccccc3o2)c2nnnn2C(C)(C)C)CC1 (stereo not drawn)	.	.	.	.	.	54*
Cc1ccc(Cn2cccc(NS(C)(=O)=O)c2=O)cc1	7.1µM*	1%	1%	-5	-4%	-1
O=[N+]([O-])c1ccc(S(=O)(=O)NCC(c2ccco2)N2CCc3ccccc3C2)cc1 (stereo not drawn)	14µM*	-4%	2%	-7	-2%	0
CC(CNC(=O)CCCNC(=O)C1CC1)c1ccccc1 (stereo not drawn)	-11%	.	.	.	.	.
O=S(=O)(Nc1ccc(C(O)(C(F)(F)F)C(F)(F)F)cc1)c1cccc2ccccc12	45µM*	-22%	.	2	-5%	0
O=C(O)c1cc2c(ccc3ccccc32)oc1=O	-29%	.	.	.	.	.
CCOc1ccc(OCC)c(NC(=O)CN2CCN(c3ccc(C)cc3C)CC2)c1	?	-3%	.	16	-3%	5
Nc1c(C(=O)Nc2nc3ccccc3s2)sc2nc(-c3cccs3)ccc12	.	11µM*	7.9µM*	-1	-11%	2
N#Cc1c(N)sc2c1CCCCCC2	35µM*	0%	-5%	-4	6%	0
Cc1ccc(NC(=O)c2oc3ccccc3c2NC(=O)c2cc(=O)c3ccccc3o2)cc1	-18%	.	.	.	.	.
OC1(CN2CCN(c3nccs3)CC2)CNCCOC1 (stereo not drawn)	10µM*	.	.	.	.	.
O=C(NCc1ccc(F)cc1)c1n[nH]c2c1CCCC2	61%	.	.	.	.	.
Cn1ccnc1C(NC(=O)Cc1n[nH]c(=O)c2ccccc12)c1cccc(F)c1 (stereo not drawn)	16%	.	.	.	.	.
O=C(CCc1ncc(-c2ccc(F)cc2)o1)Nc1cccc(C(=O)NC2CC2)c1	-9%	.	.	.	.	.
C[C@@H](NC(=O)C1CC1)c1onc(-c2ccc(F)cc2)c1C(=O)O	3%[176 µM]	.	.	.	.	.
O=C(c1ccc(Cl)cc1)[C@@H]1[C@H]2C(=O)[C@@H]3OC[C@@H](O3)[C@@H]12	8%	.	.	.	.	.
CCCCCNC(=O)c1cc(-c2ccc(OC)cc2)nc2ccccc12	32µM*	.	.	.	.	.
Cc1ccc(C(=O)c2sc(Nc3cccc(Cl)c3C)nc2N)cc1	28µM*	.	.	.	.	.
C[n+]1c(-c2ccccc2)cc2c(=Cc3ccc([N+](=O)[O-])cc3)c3ccccc3n21	16µM*	-9%	3%	26	-8%	0
Cc1ccc(-c2c(NC(=O)CN3CCC(C(N)=O)CC3)oc3ccccc3c2=O)cc1	4%	.	.	.	.	.
SMILES	ALOX12 inh	Vif-APOBEC3G blk	Vif-A3F inh	TRPML1 blocker	Glioma ERSR ind	TRPML1 ag
CC[n+]1ccccc1/C=C/Nc1ccccc1	?	-1%	9%	-15	-5%	0
CCNC(=O)N1CCCC1c1noc(CCC(=O)NCCC(C)C)n1 (stereo not drawn)	40µM*	.	.	.	.	.
Cc1ccc(Nc2n[nH]c(=S)s2)cc1	32µM*	-9%	-1%	16	-4%	0
CCCc1nn2cc(-c3ccc(C)c(C)c3)nc2s1	-11%	1%	7%	-9	-7%	0
Cc1ccc(-c2cc(-c3ccccc3)c(C#N)c(N)n2)o1	0.79µM*	-18%	-14%	27	-4%	0
CCOC(=O)c1c(/N=C/C2=C(O)CCCC2=O)sc(C)c1C	-15%	-1%	-27%	-2	-7%	0
O=C(/C=C/c1ccc(N2CCC(c3ccccc3)=N2)cc1)c1ccccc1	?	?	?	-3	2%	87*
NNc1nc2ccc(Cl)cc2s1	7.1µM*	-5%	7%	-9	-6%	-1
O=C(OCc1ccccc1)c1ccccc1C(=O)c1ccccc1	9%	.	.	.	.	.
O=S(=O)(Nc1nc2ccccc2nc1Nc1cccc(S(=O)(=O)N2CCCCC2)c1)c1ccccc1	-17%	?	10µM*	34	-7%	1
O=C(NC(=S)Nc1ccc2c(c1)OCCO2)c1cccc(Br)c1	28µM*	2%	-9%	-27	-1%	1
COc1ccccc1-n1cc(-c2ccccc2)c2c(=S)nc[nH]c21	45µM*	?	2%	15	-2%	0
Cc1ccc(NC(=O)CN2C(=O)S/C(=C/c3ccc(-c4cccc(C(=O)O)c4)o3)C2=O)cc1	40µM*	-4%	?	-18	-3%	2
CCOc1ccc(/C=C/C(=O)c2cc(Br)ccc(=O)c2O)cc1	28µM*	-17%	-3%	32	-9%	0
CCC(=O)N1CCN(c2ccc(NC(=S)NC(=O)c3ccc(OC)c([N+](=O)[O-])c3)cc2)CC1	0%	2%	11%	-1	0%	0
C/C(=N\NC(=S)NCCc1ccccc1)c1ccc(Cl)cc1	35µM*	2%	7%	16	-6%	3
Cc1nc(N2CCN(c3ccccn3)CC2)c2c(C)c(C(=O)Nc3ccc(F)cc3Cl)sc2n1	1%	1%	-6%	-20	-1%	97*
Cc1ccc(C=C(C#N)C(=O)c2ccccc2)cc1	-9%	-1%	.	.	1%	0
COc1cc2c(cc1OC)CN(C(=O)/C=C/c1ccccc1[N+](=O)[O-])CC2	?	?	5%	1	-1%	1
Cc1ccc(C(NC(=O)C(C)C)c2cc([N+](=O)[O-])c3cccnc3c2O)cc1 (stereo not drawn)	16µM*	?	-5%	-10	-3%	2

Compound activity as filed in PubChem.
